PubChem BioAssay (NCI)
Compounds without any hit were thinned out: in the full panel of roughly 79,000, 15% have a hit. A number with no mark means an inactive call. Active and inactive are the calls of the source. No stated cut-off is given here; in the data, active means growth inhibition above about 70%; inactive means the rest.

Experiments:
[1] = NCI Yeast Anticancer Drug Screen. Data for the rad50 strain (AID 155);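 further: 0% = growth of vehicle-only cultures of the same strain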; conditions: S. cerevisiae rad50 strain growth inhibition, active compounds read high; at 50.0 µM unless noted
How it was run: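 Yeast carrying a defined DNA repair defect were exposed to test compounds, and growth was compared with vehicle-treated controls to give percent inhibition.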

[2] = NCI Yeast Anticancer Drug Screen. Data for the mec2-1 strain (AID 157); conditions: S. cerevisiae mec2-1 strain, active compounds read high; at 50.0 µM unless noted
How it was run: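 Yeast mec2-1 mutant treated with compound. Readout: growth inhibition vs vehicle controls.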

[3] = NCI Yeast Anticancer Drug Screen. Data for the sgs1 mgt1 strain (AID 161);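 further: 0% = growth of cultures given vehicle only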; conditions: S. cerevisiae sgs1 mgt1 strain, active compounds read high; at 50.0 µM unless noted
How it was run: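 Genetically altered yeast, compound exposure, growth inhibition relative to vehicle.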

[4] = NCI Yeast Anticancer Drug Screen. Data for the cln2 rad14 strain (AID 165);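 further: 0% = growth equal to vehicle treated cultures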; conditions: S. cerevisiae cln2 rad14 strain, active compounds read high; at 50.0 µM unless noted
How it was run: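 cln2 rad14 yeast strain; compound exposure; growth inhibition read vs vehicle controls.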

[5] = NCI Yeast Anticancer Drug Screen. Data for the bub3 strain (AID 167); conditions: S. cerevisiae bub3 mutant strain, active compounds read high; at 50.0 µM unless noted
How it was run: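 Compounds were applied to a genetically altered yeast strain carrying a cell-cycle control defect. Growth inhibition was scored against vehicle-treated controls.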

[6] = NCI Yeast Anticancer Drug Screen. Data for the mlh1 rad18 strain (AID 175); conditions: S. cerevisiae mlh1 rad18 strain growth inhibition, active compounds read high; at 50.0 µM unless noted
How it was run: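 Yeast w/ defined DNA-repair lesions; compound exposure; growth vs vehicle controls → % inhibition.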

SMILES	growth inhibition [1]	growth inhibition [2]	growth inhibition [3]	growth inhibition [4]	growth inhibition [5] [%]	growth inhibition [6]
OCC#CC#CCO	-3.7%	-7.45%	8.75%	-1.05%	-15.8	-1.45%
O=C1CC(c2ccccc2)n2c(nc3ccccc32)N1 (stereo not given)	5%	1.85%	-18.1%	-14.1%	-15.4	-64.2%
CC(=O)O/N=C(\C(c1ccccc1)c1ccccc1)C1c2ccccc2-c2ccccc21	91.3% (active)	88.7% (active)	96.9% (active)	91.2% (active)	64.8	96.2% (active)
O=C(Nc1ccc(S(=O)(=O)c2ccc(F)cc2)cc1)OC1CCCCC1	35.9%	5.85%	38.9%	18.1%	4.4	18.4%
COC1COCOC1C(OC)C1OCOCC1OC (stereo not given)	-2.25%	-12.2%	-8.15%	-46.3%	-4.25	-2.8%
Oc1ccccc1C1CCCC1	5.55%	-10%	-4.75%	3.7%	0.25	-2.45%
O=C(O)C(=O)c1c(O)[nH]c2ccccc12	1.35%	-10.1%	11.5%	-14.8%	-8	17.6%
COC(=O)C(Cc1ccccc1)C(=O)C(CC(=O)OC(C)(C)C)NC(=O)OC(C)(C)C (stereo not given)	14.7%	1.15%	17%	10.8%	22.1	-27.5%
COc1ccc(-c2oc3c(CC(=O)O)cccc3c(=O)c2OC)cc1	-8.75%	-15.3%	-25.3%	-14.4%	-12.7	-12.3%
CS(=O)CCC1C(=O)OC(C(C)(C)C)N1C(=O)c1ccccc1 (stereo not given)	8.25%	3.65%	4.55%	-12.3%	-0.85	-0.4%
Cc1ccc(C2=NN(c3ccccc3)C(c3ccccc3)C2NC2CCCCC2)cc1 (stereo not given)	41.1%	-12.3%	19.6%	-27.4%	0.5	10.3%
O=C(NCN1CCOCC1)NC(=O)NCN1CCOCC1	-10.6%	7.4%	-7.6%	-3.9%	12.2	-3.95%
CCOC(=O)N1CCN(C(=O)CC(C)=O)CC1	2.35%	-32.5%	-0.15%	19.1%	4.45	16.6%
O=[N+]([O-])C(c1ccccc1)C(c1ccccc1)C(c1ccccc1)[N+](=O)[O-] (stereo not given)	4.25%	6.05%	5.6%	23.2%	22.6	10%
COc1ccc2cc3n(c(=O)c2c1OC)CCc1cc2c(cc1-3)OCO2	11.9%	-20.7%	14.2%	25.4%	2.8	-0.45%
c1cncc(C2N3CCCCC3[C@@H]3c4[nH]c5ccccc5c4CCN23)c1 (stereo not given in full)	-26.6%	-40.5%	-22.8%	-8.25%	-15.1	-26.9%
O=C(Nc1ccc(Cl)cc1)Nc1nnc(-c2cccc(Cl)c2)o1	5.8%	5.75%	26.9%	-51.9%	0.2	15%
NC1=NCC(CN2CCCCC2)O1 (stereo not given)	7.1%	1.8%	-4.05%	-2.4%	-8.3	5.9%

SMILES	growth inhibition [1]	growth inhibition [2]	growth inhibition [3]	growth inhibition [4]	growth inhibition [5] [%]	growth inhibition [6]
O=C(COc1ccc(Cl)cc1)Nc1cc(Cl)c(Cl)cc1Cl	-1.55%	-7.2%	3.1%	-17.7%	11.2	1.3%
COc1ccc(/C=N\NC(=O)c2cnccn2)cc1	9.15%	10.8%	5.35%	1.4%	15.7	11.1%
NC1=CNC(=O)C1	1.65%	1.45%	-3.05%	-1.65%	14.1	-7.4%
CCC12C=CCN3CC[C@@]4(c5cc([C@@]6(C(=O)OC)C[C@@H]7CN(CCc8c6[nH]c6ccccc86)C[C@](O)(CC)C7)c(OC)cc5N(C)[C@H]4[C@@](O)(C(=O)NCCCCCCCCCCCC(=O)O)[C@@H]1O)C32 (stereo not given in full)	19%	19.8%	21.6%	5%	25.3	-17.6%
S=c1[nH]c2ccccc2c(=S)n1CN1CCCCC1	-26.6%	-27.4%	-15.3%	-13.1%	4.6	-11.9%
COc1ccccc1-n1c(=O)c(N=Nc2ccc(C)cc2)c(O)n(-c2ccccc2C)c1=S	-34.8%	-10.5%	-17.9%	-44.1%	0	-37.5%
OCCCC(O)CCC(O)CCC(O)CCCO (stereo not given)	-4%	-20.1%	9.15%	9.5%	-22.8	5.15%
CCCNCCCCCCNc1cc(OC)cc2cccnc12	54.9%	6.05%	39.7%	63.4%	31.9	54.3%
CNC(=O)OCc1cc(C)cc(C)c1-c1ccco1	-4.95%	-9.15%	28.4%	4%	10.3	7.05%
C/C=C(/I)CBr	28.4%	1.1%	1.75%	3.05%	12.2	21.3%
CC(=O)OCC1OC(n2c(-c3ccccc3)c(N=Nc3ccc(C)cc3)c(C)c(C#N)c2=S)C(OC(C)=O)C(OC(C)=O)C1OC(C)=O (stereo not given)	-22.6%	-25.1%	-22.9%	4.05%	-4.9	1.1%
Nc1c(F)c(F)c(N=Nc2ccccc2)c(F)c1F	5.2%	7.1%	3.8%	7.05%	24.4	-17.1%
O=S1(=O)C2C=CC1C(Br)C(Br)CC2 (stereo not given)	-9.4%	13.9%	26.8%	12%	-0.15	20.4%
COc1ccc(/C=C2\N=C3N(Cc4ccccc4)C=C(N)N3C2=O)cc1	2.65%	-6.1%	15.8%	-6.55%	17.8	9.75%
O=C(O)c1ccc(P(=O)(O)O)cc1[N+](=O)[O-]	26.4%	9.65%	-9.45%	1.75%	4.25	-7%
COc1cc(CCC(NC(C)=O)c2cccc(O)c(=O)c2)cc(OC)c1OC (stereo not given)	-10.2%	-4.6%	17.2%	-33.5%	-3.35	8.1%
C[N+]1(Cc2csc(-c3ccc(Cl)cc3)n2)CCOCC1	3.15%	-25.6%	10.5%	9.35%	0.7	4.2%
